Reference: PubChem BioAssay (NCATS)
Inconclusive results are not listed. The source made the active and inactive calls. Unless noted, calls come from the whole dose curve; as a rule, active = well fitted curve in the direction sought with a large enough effect; inconclusive = small, poorly fitted or top-dose-only effect, or another doubt; inactive = no such curve, though single readings can be large; an effect the other way counts as inactive or inconclusive.

Columns and labels:
[1] = qHTS for differential inhibitors of proliferation of Plasmodium falciparum line Dd2 (AID 1882); conditions: Potency: Plasmodium falciparum Dd2 proliferation inhibition;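 note: series mostly up to about 29 µM; plate controls were DMSO vehicle for no effect and 0.29 µM artemisinin for full effect; nearly all actives have a fitted effect of over 65% in size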
Outline: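 SYBR Green DNA fluorescence (ex 485, em 535 nm) after overnight lysis quantifies parasite growth; compound exposure lasted 72 h at 37 C on infected red cells at 2.5% hematocrit, 0.3% parasitemia (final). Artemisinin 0.29 uM and vehicle wells define normalization.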

[2] = qHTS for differential inhibitors of proliferation of Plasmodium falciparum line W2 (AID 1883); conditions: Potency: Plasmodium falciparum W2 proliferation inhibition;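 note: potency is the fitted concentration of half-maximal effect; parasites grown with compound for 72 h before lysis and staining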
[3] = qHTS for differential inhibitors of proliferation of Plasmodium falciparum line HB3 (AID 1886); conditions: Potency: Plasmodium falciparum HB3 proliferation inhibition;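 note: parasites grown with compound for 72 h before SYBR Green readout; plate controls were vehicle for no effect and reference inhibitor for full effect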
[4] = biological target: Ferritin light chain (Equus caballus) (UniProt P02791); assay: qHTS Validation Assay for Identification of Novel General Anesthetics (AID 2323); note: series mostly up to about 77 µM; % is set by controls: 0 for no effect and ±100 for the full control effect
Outline: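 Apoferritin from horse spleen (10 uM) was mixed with 1-aminoanthracene at 50% saturation in PBS, then compounds were added. After 10 min at room temperature, fluorescence was read (ex 380 nm, em 535 nm) and normalized to free-probe and complex controls.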

[5] = biological target: ATP-dependent DNA helicase Q1 (Homo sapiens) (UniProt P46063); assay: qHTS Validation Assay for Inhibitors of RecQ-Like Dna Helicase 1 (RECQ1) (AID 2353);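 note: plate controls were DMSO vehicle for no effect and enzyme-free control for full effect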
Outline: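 RECQ1T1 50 nM; forked duplex (20 bp + 30-nt ss tails) 200 nM, ATP 2 mM final; pH 8.0, 2 mM MgCl2, 2.5 ug/ml poly(dI-dC); 15 min compound preincubation; discontinuous kinetic read over 2 h at RT.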

[6] = biological target: RecQ-like DNA helicase BLM (Homo sapiens) (UniProt P54132); assay: qHTS Validation Assay for Inhibitors of Bloom's syndrome helicase (BLM) (AID 2364);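 note: plate controls were DMSO vehicle for no effect and enzyme-free control for full effect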
Outline: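 Forked 20-bp duplex substrate (200 nM, TAMRA/BHQ-2) plus 2 mM ATP added after 15 min compound preincubation with 50 nM enzyme, pH 8.0, poly(dI-dC) 2.5 ug/ml. Strand separation followed by fluorescence (525/598 nm) over 2 h, normalized to enzyme-free and DMSO controls.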

[7] = Validation screen for small molecules that induce DNA re-replication in MCF 10A normal breast cells (AID 463097); note: 0% is about no effect; nearly all actives have a fitted effect of over 60% in size
Outline: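 DNA re-replication was detected as a rise in nuclei with elevated Hoechst fluorescence after a 48 hr compound exposure of MCF 10A cells at 37 C.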

[8] = Quantitative high throughput screen for delayed death inhibitors of the malarial parasite plastid, 96 hour incubation (AID 488745); note: series mostly up to about 29 µM; % is set by controls: 0 for no effect and ±100 for the full control effect; nearly all actives have a fitted effect of over 70% in size
Outline: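 Decreased firefly luciferase luminescence indicates inhibited growth of reporter-integrated P. falciparum after two generations (96 h, 37 C, 5% CO2). Infected erythrocytes at 0.1% parasitemia, 2% hematocrit, in Albumax-supplemented RPMI 1640.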

[9] = Quantitative high throughput screen for delayed death inhibitors of the malarial parasite plastid, 48 hour incubation (AID 488752); note: % is set by controls: 0 for no effect and ±100 for the full control effect; nearly all actives have a fitted effect of over 65% in size
Outline: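 One-generation (48 h) growth assay: a decrease in luciferase signal from an integrated reporter in P. falciparum-infected red cells (0.1% parasitemia, 2% hematocrit) after compound exposure at 37 C indicates parasite inhibition.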

[10] = biological target: M-phase phosphoprotein 8 (Homo sapiens) (UniProt Q99549); assay: qHTS Validation Assay for Inhibitors for MPP8 Chromodomain Interactions with Methylated Histone Tails (AID 488949);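 note: AlphaScreen signal from MPP8 chromodomain bound to biotinylated H3K9me3 peptide; top concentration of the series differs between compounds; % is set by controls: 0 for no effect and ±100 for the full control effect; nearly all actives have a fitted effect of over 55% in size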
Outline: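 Disruption of the preformed MPP8–trimethyl-H3K9 peptide complex (both 50 nM, 30 min, RT) is measured after 30 min compound exposure, using AlphaScreen proximity beads; aurintricarboxylic acid titration serves as plate control.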

[11] = biological target: Transient receptor potential cation channel subfamily V member 1 (Homo sapiens) (UniProt Q8NER1); assay: HTS Assay for Compounds that Act as Enhancers of the Vanilloid Receptor 1 (AID 488979); note: 0% is about no effect
Outline: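 Calcium influx kinetics via Fluo-8 (480/520 nm) in TRPV1-expressing cells, 2000/well cultured overnight at 35.5C. Compound-alone read 3 min (agonist phase), followed by EC20 capsaicin challenge for 2 min (enhancer phase).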

[12] = biological target: Thyrotropin receptor (Homo sapiens) (UniProt P16473); assay: qHTS Assay for Antagonists of the Thyroid Stimulating Hormone Receptor (AID 488980); note: series mostly up to about 58 µM; 0% is about no effect
Outline: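 Cells expressing human TSHR (HEK293) are dispensed in HBSS/HEPES containing 70 uM RO 20-1724, compound is added, then TSH at EC80 (4 nM final). Antibody in lysis buffer follows, 30 minutes at room temperature before HTRF detection.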

[13] = biological target: Thyrotropin-releasing hormone receptor (Homo sapiens) (UniProt P34981); assay: qHTS for Small Molecule Agonists and Allosteric Enhancers of Human TRH Receptor: Validation Screen for Agonists (AID 493127;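 active = calcium activation more than 3 SD above the typical response in the agonist read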;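 note: intracellular calcium rise by fluo-8 fluorescence before TRH EC20 addition; 0% is about no effect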); conditions: TRH receptor agonist cell assay; at 2 µM; active compounds read high
Outline: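 Compound-evoked intracellular calcium release in fluo-8-loaded TRHR cells, read kinetically on FDSS (Ex 480/Em 530, 1 s/cycle) after 23 nL pintool transfer. Agonist phase preceded 10 nM TRH EC20 addition.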

[14] = biological target: Galactokinase (Homo sapiens) (UniProt P51570); assay: qHTS Validation Assay for Inhibitors of Human Galactokinase (GALK) (AID 493189); note: 0% is about no effect
Outline: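 Compounds were pin-transferred into ATP buffer, then GALK-galactose mix was added (final 5 nM enzyme, 100 uM galactose, 35 uM ATP). After 1 h at room temperature, remaining ATP was measured luminescently.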

[15] = Validation screen for small molecules that induce DNA re-replication in SW480 colon adenocarcinoma cells (AID 504364); note: 0% is about no effect
Outline: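 Image-based DNA content read-out: Hoechst stain 40 min, total nuclear fluorescence intensity (ex 405 nm, em 500-530 nm) after 48 h compound exposure of 250 SW480 cells/well at 37 C, 5% CO2, versus DMSO vehicle.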

[16] = biological target: DNA dC->dU-editing enzyme APOBEC-3G (Homo sapiens) (UniProt Q9HC16); assay: qHTS for inhibitors of Vif-A3G interactions: Validation (AID 588379); note: 0% is about no effect
Outline: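 Yellow fluorescence (Ex 488, Em 500-530) of Vif-coexpressing HeLa A3G-eYFP cells, scanned by Acumen cytometer, reports blocked A3G degradation. Cells plated at 700/well overnight at 37 deg C before compound addition, then a further overnight compound incubation at 37 deg C.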

[17] = tested on: Zika virus NS2B-NS3 protease; assay: Primary screen GU AMC qHTS for Zika virus inhibitors (AID 1347154);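 note: 0% = no-inhibitor control and -100% = no-enzyme control; nearly all actives have a fitted effect of over 70% in size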
Outline: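 Fluorogenic AMC-substrate cleavage by noncovalent NS2B-NS3 protease complex (25 nM, pH 8.0 Tris buffer with Tween 20) followed for 15 minutes at room temperature (~20% conversion). Percent inhibition from ex340/em450 signal change, fitted by 4-parameter Hill equation.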

[18] = Primary qHTS for small molecule stabilizers of the endoplasmic reticulum resident proteome: Secreted ER Calcium Modulated Protein (SERCaMP) assay (AID 1508630); note: % is set by controls: 0 for no effect and ±100 for the full control effect
Outline: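 The SH-SY5Y reporter protocol was run at 3 concentrations up to 38.3 uM (primary) or 11 concentrations (follow-up): 16 h compound, 100 nM thapsigargin for 4 h, then extracellular luciferase luminescence.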

Chain of Galactokinase (Homo sapiens) (P51570 whole entry, looked up): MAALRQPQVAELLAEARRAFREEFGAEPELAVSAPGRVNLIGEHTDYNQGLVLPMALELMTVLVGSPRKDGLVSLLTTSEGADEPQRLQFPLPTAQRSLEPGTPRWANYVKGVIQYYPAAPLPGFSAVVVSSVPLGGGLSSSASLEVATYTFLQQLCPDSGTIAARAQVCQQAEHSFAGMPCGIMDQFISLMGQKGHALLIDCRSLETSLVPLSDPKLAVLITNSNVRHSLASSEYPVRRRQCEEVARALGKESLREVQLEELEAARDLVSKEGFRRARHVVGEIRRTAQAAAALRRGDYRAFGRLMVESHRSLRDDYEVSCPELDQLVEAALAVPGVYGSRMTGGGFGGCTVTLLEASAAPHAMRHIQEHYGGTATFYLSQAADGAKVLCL
Chain of M-phase phosphoprotein 8 (Homo sapiens) (Q99549 whole entry, looked up): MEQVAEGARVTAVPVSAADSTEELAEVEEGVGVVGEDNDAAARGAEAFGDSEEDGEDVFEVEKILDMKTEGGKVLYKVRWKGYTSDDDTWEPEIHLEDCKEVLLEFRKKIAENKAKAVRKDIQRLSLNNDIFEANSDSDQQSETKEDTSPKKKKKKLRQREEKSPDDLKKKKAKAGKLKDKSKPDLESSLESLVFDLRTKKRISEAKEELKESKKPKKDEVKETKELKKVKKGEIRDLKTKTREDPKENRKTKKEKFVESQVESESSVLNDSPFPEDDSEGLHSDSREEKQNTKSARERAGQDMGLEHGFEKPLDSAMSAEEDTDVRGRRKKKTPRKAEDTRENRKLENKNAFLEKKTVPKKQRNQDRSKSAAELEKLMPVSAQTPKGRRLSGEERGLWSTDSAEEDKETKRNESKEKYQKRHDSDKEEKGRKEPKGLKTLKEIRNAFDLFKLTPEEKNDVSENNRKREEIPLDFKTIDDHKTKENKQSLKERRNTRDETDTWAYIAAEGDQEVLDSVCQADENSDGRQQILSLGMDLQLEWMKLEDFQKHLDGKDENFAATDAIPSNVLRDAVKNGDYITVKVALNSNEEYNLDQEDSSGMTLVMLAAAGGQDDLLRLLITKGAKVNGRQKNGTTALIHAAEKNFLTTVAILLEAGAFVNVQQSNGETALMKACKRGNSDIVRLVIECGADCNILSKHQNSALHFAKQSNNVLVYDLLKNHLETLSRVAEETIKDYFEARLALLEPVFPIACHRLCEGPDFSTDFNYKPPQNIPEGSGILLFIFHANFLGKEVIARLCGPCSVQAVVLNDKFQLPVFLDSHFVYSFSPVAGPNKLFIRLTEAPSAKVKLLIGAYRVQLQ
Chain of Transient receptor potential cation channel subfamily V member 1 (Homo sapiens) (Q8NER1 whole entry, looked up): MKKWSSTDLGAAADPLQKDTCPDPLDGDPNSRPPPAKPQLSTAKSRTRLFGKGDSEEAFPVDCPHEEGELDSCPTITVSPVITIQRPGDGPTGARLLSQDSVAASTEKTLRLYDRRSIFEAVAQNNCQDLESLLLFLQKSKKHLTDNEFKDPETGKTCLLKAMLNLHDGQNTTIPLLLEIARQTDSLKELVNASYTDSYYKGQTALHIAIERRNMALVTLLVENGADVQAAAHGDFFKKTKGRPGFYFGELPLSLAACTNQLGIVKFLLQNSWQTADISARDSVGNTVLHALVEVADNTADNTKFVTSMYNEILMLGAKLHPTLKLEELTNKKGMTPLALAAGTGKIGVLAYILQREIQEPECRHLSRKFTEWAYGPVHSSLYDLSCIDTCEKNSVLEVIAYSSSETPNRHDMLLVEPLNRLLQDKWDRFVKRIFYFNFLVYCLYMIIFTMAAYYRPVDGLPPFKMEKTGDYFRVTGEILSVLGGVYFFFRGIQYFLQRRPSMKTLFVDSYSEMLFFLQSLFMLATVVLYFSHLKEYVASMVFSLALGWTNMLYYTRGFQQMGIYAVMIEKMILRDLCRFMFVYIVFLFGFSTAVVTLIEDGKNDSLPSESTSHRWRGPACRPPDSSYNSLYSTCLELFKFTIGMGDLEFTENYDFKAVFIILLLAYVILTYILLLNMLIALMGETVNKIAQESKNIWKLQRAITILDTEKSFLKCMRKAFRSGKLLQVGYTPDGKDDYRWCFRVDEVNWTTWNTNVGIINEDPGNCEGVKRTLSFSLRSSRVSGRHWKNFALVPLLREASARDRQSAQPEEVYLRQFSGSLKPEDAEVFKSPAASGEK
Chain of ATP-dependent DNA helicase Q1 (Homo sapiens) (P46063 whole entry, looked up): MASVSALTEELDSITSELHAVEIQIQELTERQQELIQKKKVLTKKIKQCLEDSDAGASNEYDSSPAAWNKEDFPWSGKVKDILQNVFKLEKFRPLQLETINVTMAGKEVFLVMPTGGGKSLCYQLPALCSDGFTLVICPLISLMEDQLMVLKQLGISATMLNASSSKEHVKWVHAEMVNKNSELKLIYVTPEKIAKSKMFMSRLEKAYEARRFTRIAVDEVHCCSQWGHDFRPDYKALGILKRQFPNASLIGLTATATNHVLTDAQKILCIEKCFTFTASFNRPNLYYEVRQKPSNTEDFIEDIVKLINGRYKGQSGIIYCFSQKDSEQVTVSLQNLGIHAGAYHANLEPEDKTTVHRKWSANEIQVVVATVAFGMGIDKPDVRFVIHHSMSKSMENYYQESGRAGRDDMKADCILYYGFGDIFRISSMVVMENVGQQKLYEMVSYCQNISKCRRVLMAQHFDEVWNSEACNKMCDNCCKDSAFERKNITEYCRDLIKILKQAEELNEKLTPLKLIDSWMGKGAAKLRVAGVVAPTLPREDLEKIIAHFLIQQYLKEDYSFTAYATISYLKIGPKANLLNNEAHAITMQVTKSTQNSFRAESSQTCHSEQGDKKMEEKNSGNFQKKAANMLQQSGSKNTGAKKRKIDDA
Chain of Thyrotropin receptor (Homo sapiens) (P16473 whole entry, looked up): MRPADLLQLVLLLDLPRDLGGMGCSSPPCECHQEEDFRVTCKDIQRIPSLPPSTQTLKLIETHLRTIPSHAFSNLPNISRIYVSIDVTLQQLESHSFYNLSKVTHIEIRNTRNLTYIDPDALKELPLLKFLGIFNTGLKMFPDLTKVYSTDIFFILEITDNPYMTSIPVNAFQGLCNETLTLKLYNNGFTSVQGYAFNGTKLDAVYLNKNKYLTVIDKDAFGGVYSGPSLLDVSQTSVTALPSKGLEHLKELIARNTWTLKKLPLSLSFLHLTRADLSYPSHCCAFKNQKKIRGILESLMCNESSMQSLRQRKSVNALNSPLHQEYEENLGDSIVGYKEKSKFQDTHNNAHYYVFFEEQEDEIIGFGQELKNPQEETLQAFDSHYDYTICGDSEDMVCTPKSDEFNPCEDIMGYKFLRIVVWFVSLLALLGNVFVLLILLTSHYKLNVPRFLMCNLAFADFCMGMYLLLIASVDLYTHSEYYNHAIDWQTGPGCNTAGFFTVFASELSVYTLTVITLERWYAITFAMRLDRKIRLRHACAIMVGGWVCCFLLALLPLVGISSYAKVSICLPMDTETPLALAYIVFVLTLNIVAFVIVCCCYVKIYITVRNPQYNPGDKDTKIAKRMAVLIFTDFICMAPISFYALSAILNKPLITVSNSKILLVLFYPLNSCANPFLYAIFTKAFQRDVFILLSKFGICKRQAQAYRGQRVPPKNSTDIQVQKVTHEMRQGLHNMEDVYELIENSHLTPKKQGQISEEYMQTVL
Chain of Ferritin light chain (Equus caballus) (P02791 2-175 limits assumed): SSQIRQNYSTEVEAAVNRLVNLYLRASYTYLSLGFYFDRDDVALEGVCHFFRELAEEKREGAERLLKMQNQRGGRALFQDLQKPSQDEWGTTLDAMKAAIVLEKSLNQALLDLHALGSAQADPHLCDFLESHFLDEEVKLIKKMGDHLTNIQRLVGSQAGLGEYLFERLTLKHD
Chain of Thyrotropin-releasing hormone receptor (Homo sapiens) (P34981 whole entry, looked up): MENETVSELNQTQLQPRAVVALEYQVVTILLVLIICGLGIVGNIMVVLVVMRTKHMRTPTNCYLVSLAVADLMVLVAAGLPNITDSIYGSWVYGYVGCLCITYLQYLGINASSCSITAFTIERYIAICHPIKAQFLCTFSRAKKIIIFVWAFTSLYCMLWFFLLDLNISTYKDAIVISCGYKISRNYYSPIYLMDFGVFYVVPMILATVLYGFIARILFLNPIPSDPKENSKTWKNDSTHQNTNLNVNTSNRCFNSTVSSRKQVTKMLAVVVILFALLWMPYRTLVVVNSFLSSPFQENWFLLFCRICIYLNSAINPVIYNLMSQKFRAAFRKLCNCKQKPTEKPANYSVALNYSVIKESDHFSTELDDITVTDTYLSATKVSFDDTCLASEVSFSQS
Chain of DNA dC->dU-editing enzyme APOBEC-3G (Homo sapiens) (Q9HC16 whole entry, looked up): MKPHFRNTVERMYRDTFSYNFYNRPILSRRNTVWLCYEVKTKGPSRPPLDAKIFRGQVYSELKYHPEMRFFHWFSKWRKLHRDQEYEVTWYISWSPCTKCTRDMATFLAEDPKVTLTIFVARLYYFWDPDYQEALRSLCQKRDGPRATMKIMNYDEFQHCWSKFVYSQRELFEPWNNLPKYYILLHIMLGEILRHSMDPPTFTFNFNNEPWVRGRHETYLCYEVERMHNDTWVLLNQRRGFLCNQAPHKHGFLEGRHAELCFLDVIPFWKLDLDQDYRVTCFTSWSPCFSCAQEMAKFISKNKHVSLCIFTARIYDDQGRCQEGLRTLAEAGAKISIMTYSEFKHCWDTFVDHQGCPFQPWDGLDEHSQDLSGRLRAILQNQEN

NCCNS(=O)(=O)c1cccc2cnccc12
inactive: Potency [1] | Potency [3] | outcome [4] | Potency [5] | Potency [6] | Potency [7] | Potency [8] | Potency [9] | Potency [10] | outcome [11] | outcome [12] | activation [13] -0.5% | outcome [14] | outcome [15] | Potency [16] | Potency [17] | Potency [18]
active: Potency [2] 11.2 µM
